The values below come from PubChem BioAssay (NCATS).

Values joined by “and” are separate entries in the source; they are usually repeats but may differ in a detail not shown here. Identical values can stand only once. Records with an inconclusive call do not appear. Some structures have more than one record in an assay (separate samples or runs), and their calls can disagree. Unmarked numbers belong to inactive results. Active and inactive are the calls of the source. Calls come from the whole dose curve; as a rule, active = well fitted cell-killing curve with a large enough effect; inconclusive = small, poorly fitted or top-dose-only effect; inactive = flat fitted curve, though single readings scatter.
% is set by controls: 0 for no effect and ±100 for the full control effect; potency is the fitted concentration of half-maximal effect.

The test is described as follows: Cellular viability qHTS for adrenocortical cancer (ACC) cell line SW-13 (AID 1963989).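 For activity (max response): cells grown in serum-free medium with ITS supplement.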 Note: nearly all actives have a fitted effect of over 65% in size. As to conditions: SW-13 ACC cells viability, CellTiter-Glo, 48 h; activity (max response): hits give low values. The procedure, abridged:
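Here, serum-free SW-13 cultures were dosed up to 46 uM. Following 48 h, ATP-dependent luminescence (CellTiter-Glo) reported viable cells, and logistic modeling produced IC50 values.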
As for `CCC(=O)O[C@H]1[C@H](O[C@@H]2[C@@H](C)[C@H](O[C@H]3C[C@@](C)(OC)[C@@H](O)[C@H](C)O3)[C@@H](C)C(=O)O[C@H](CC)[C@@](C)(O)[C@H](O)[C@@H](C)C(=O)[C@H](C)C[C@@]2(C)O)O[C@H](C)C[C@@H]1N(C)C`, the activity (max response) was 0.809%.

Turning to `CC(=O)OCC(=O)[C@@]1(O)CC[C@H]2[C@@H]3CCC4=CC(=O)CC[C@]4(C)[C@H]3C(=O)C[C@@]21C`, the activity (max response) is -12.6% and -6.75%. The same measure, in the same setting: for `O=c1[nH]c2ccccc2c(=O)n1CCCl` the value was 10.7%; for `C[C@H](NC(=O)c1c(N)nn2cccnc12)c1cc2cccc(C#Cc3cnn(C)c3)c2c(=O)n1-c1ccccc1`, -17.5%.

For the molecule `O=C1NC(=O)C(c2c[nH]c3ccccc23)=C1c1c[nH]c2ccccc12`, the Potency was 25.1 µM (active). For the molecule `CNC(=O)[C@H](Cc1c[nH]c2ccccc12)NC(=O)[C@@H](CC(=O)NO)CC(C)C`, the activity (max response) was -15.7%. With `Nc1nc(F)nc2c1ncn2C1OC(COP(=O)(O)O)C(O)C1O` (configuration not stated), the activity (max response) was -0.687%. Still for that read-out and setting: under `COc1cc(C(=O)N2CCCCCCC2)cc(OC)c1OC` stands 6.12%. Take `O=C(O)[C@@H]1[C@H]2C[C@H]3c4[nH]c5ccccc5c4CCN3C[C@@H]2CC[C@@H]1O`: the activity (max response) was 3.73%. The same measure, in the same setting: under `O=C(O)C(S)C(S)C(=O)O` (configuration not stated) stands 13.2%; under `COc1ccccc1OCC(O)CO` (configuration not stated), 13.4%.

As for `CN(C)Cc1ccc(S(=O)(=O)n2ccc(/C=C/C(=O)NO)c2)cc1`, the Potency was 12.6 µM (active).

In the case of `CNC1(C)C2CCC(C2)C1(C)C` (configuration not stated), the activity (max response) is -10.9%. Consider `CC(C)n1c(/C=C/[C@H](O)C[C@H](O)CC(=O)O)c(-c2ccc(F)cc2)c2ccccc21`, for which the Potency is 17.8 µM (active). Same read-out and setting: under `CCc1cc(C(N)=O)ccc1-n1nc(C(C)C)c2c(-n3cnc(-c4cnn(C)c4)c3)ccnc21` stands 2.82 µM (active). In the case of `COc1c(C)c2c(c(O)c1C/C=C(\C)CCC(=O)O)C(=O)OC2`, the activity (max response) is -49%. Consider `CC(=O)Nc1ccc(OCCOCCOc2ccc(NC(C)=O)cc2)cc1`, for which the activity (max response) is -7.42%. As for `Cc1ccc([N+](=O)[O-])cc1S(=O)(=O)N(C)/N=C/c1cnc2ccc(Br)cn12`, the Potency is 0.282 µM (active).

Turning to `Nc1nc(F)nc2c1ncn2[C@@H]1O[C@H](COP(=O)(O)O)[C@@H](O)[C@@H]1O`, the activity (max response) is -12.7%. Same read-out and setting: under `CO[C@H]1O[C@@H]2O[C@@]3(C)CC[C@H]4[C@H](C)CC[C@@H]([C@H]1C)[C@@]24OO3` stands 0.283%. Turning to `NC(=O)N/N=C/c1ccc([N+](=O)[O-])o1`, the Potency was 35.5 µM (active) and the activity (max response) was 4.16%. As for `C[C@@H](OC[C@@]1(c2ccccc2)CC[C@]2(CCC(=O)N2)CN1)c1cc(C(F)(F)F)cc(C(F)(F)F)c1`, the Potency is 25.1 µM (active). Regarding `Cn1cc[nH]c1=S`, the activity (max response) was 12%. Same read-out and setting: under `CCN(CC)C(C)CN1c2ccccc2Sc2ccccc21` (configuration not stated) stands 16.5%; under `CCN(Cc1ccncc1)C(=O)C(CO)c1ccccc1` (configuration not stated), -0.134%; under `CCN(CC)CCc1nc(-c2ccccc2)no1`, -1.01%.

`CC1=C(CC(=O)O)c2cc(F)ccc2/C1=C\c1ccc(S(C)=O)cc1` (configuration not stated): the activity (max response) is 1.22%. Same read-out and setting: for `C[C@@H]1CC(=O)Nc2cccc(-c3cnn(C(C)(C)C)c3)c2N1` the value was 2.32%. Same read-out and setting: under `Cc1c(NC(=O)c2cc(C(N)=O)nc3cc(F)ccc23)c(C(F)(F)F)nn1Cc1ccc(C#N)cc1` stands -7.79%. With `C[C@@H](O)[C@@H](C)Oc1nc(Nc2ccc(S(=N)(=O)C3CC3)cc2)ncc1C(F)(F)F` (some centres not stated), the activity (max response) is 4.29%. On the same count and under the same terms, for `CC[C@H](Nc1ncnc2nc[nH]c12)c1oc2ccccc2c(=O)c1-c1cccc(F)c1` the value was -13.2%.

For the molecule `CN(C)C[C@@H]1CCn2cc(c3ccccc32)C2=C(C(=O)NC2=O)c2cn(c3ccccc23)CCO1`, the Potency was 28.2 µM (active). `Cc1ccc(S(=O)(=O)Cc2nc(-c3ccc(C(=O)NCc4cccnc4)cc3)oc2C)cc1`: the Potency was 0.199 µM (active). In the case of `C[C@H]1C[C@H]2[C@@H]3CCC4=CC(=O)C=C[C@]4(C)[C@H]3C(=O)C[C@]2(C)[C@@]1(O)C(=O)CO`, the activity (max response) is -6.73%. In the case of `NC(=O)c1cccc2c(NC(CN3CCC3)c3ccc(Cl)c(C(F)(F)F)c3)ncnc12` (configuration not stated), the Potency is 14.1 µM (active).

For the molecule `O=C(O)CCC(=O)Nc1ccc(S(=O)(=O)Nc2nccs2)cc1`, the activity (max response) is -7.1%. As to `O=C(CCCCCCC(=O)N/N=C/c1ccc(N(c2ccccc2)c2ccccc2)cc1)NO`, the Potency was 28.2 µM (active). As for `COc1cc(C(=S)N2CCOCC2)cc(OC)c1OC`, the activity (max response) was 1.86%. With `CCOC(=O)CCNc1cc(N2CCc3ccccc3CC2)nc(-c2ccccn2)n1`, the Potency is 1.26 µM (active).

For `CCC1=C[C@@H]2CN(C1)Cc1c([nH]c3ccccc13)[C@@](C(=O)OC)(c1cc3c(cc1OC)N(C)[C@H]1[C@@](O)(C(=O)OC)[C@H](OC(C)=O)[C@]4(CC)C=CCN5CC[C@]31[C@@H]54)C2`, the Potency is 0.143 µM (active) and the activity (max response) was -91.8%.
